Most compounds without a hit are left out; they make up all but 4.2% or so of the library.
GDH-TPI counter-1 – GDH-TPI coupling enzyme inhibitors, primary screen, artefact control for M. tuberculosis FBA inhibitor project, biochemical, absorbance, full deck | GDH-TPI coupled enzyme counterscreen, NADH absorbance | inhibition, % at 4.8 µM | hit rate 1.2% among 360,000; in the data active means inhibition above about 30%;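 further: 0% = DMSO wells and 100% = wells lacking the enzyme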
PrPC surface inh – inhibitors of human cell surface prion protein PrPC, primary screen, cell-based, TR-FRET; TR-FRET read-out; hit rate 0.43% among 370,000; inhibition, % at 13.8 µM; in the data active means inhibition above about 24%; further: 0% = median of the test wells and 100% = reference compound wells
Mtb FBA inh – Mtb FBA enzyme inhibitors, primary screen, biochemical, fluorescence, strain H37Rv; purified M. tuberculosis FBA, fluorescence read-out; inhibition, % at 1 µM; hit rate 2.3% among 360,000; AID 588726, 2011;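 further: 0% = vehicle and 100% = reference inhibitor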
Target sequence (P9WQA3 whole entry, looked up): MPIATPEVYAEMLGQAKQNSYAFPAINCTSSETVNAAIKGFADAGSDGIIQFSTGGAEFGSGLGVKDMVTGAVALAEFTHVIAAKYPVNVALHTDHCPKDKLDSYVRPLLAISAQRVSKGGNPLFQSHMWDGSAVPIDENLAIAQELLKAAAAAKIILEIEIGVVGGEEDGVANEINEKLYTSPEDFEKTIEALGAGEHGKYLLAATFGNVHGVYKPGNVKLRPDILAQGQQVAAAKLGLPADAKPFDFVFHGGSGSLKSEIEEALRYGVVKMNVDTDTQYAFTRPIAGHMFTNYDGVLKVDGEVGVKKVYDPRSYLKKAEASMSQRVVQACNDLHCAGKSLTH
BJeLR lethal – MLPCN primary cell-based screen for lethality selective to Ras in HRASV12 cells | AID 1554, 2009 | BJeLR (HRASV12) viability, CellTiter-Glo ATP luminescence, 48 h | hit rate 0.17% among 300,000 | inhibition, % (test concentration not listed); in the data active means inhibition above about 50%
RecA splice inh – Mtb RecA intein splicing inhibitors, primary screen, biochemical, fluorescence, HTS | cell-free RecA intein splicing | inhibition, % (test concentration not listed) | hit rate 0.75% among 290,000; in the data active means inhibition above about 30%;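 further: 0% = vehicle wells and 100% = reference inhibitor control wells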
Mtb FBA confirm – M. tuberculosis aldolase blockers, biochemical, fluorescence, strain H37Rv, confirmation; shares compounds with Mtb FBA inh; purified M. tuberculosis FBA, fluorescence read-out; inhibition, % at 1 µM; hit rate 78% among 5,600;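 further: 0% = vehicle wells and 100% = reference inhibitor wells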
GDH-TPI counter-2 – GDH-TPI coupling enzyme inhibitors, artefact control for M. tuberculosis FBA inhibitor project, biochemical, fluorescence, high throughput; shares compounds with Mtb FBA inh; GDH-TPI coupled enzyme counterscreen; inhibition, % at 1 µM; hit rate 81% among 5,600; AID 652141, 2013; in the data active means inhibition above about 10%
* hit, by the source's call; i = inactive; · = no result shown; + = active, no number. Unless noted, no stated cut-off is given here; in the data, active means inhibition above about 27%; inactive means the rest.

SMILES | GDH-TPI counter-1 | PrPC surface inh | Mtb FBA inh | BJeLR lethal | RecA splice inh | Mtb FBA confirm | GDH-TPI counter-2
COC(=O)c1ccncc1N | 0 | 9 | 47* | -4 | 0 | 7 | -4
CCC(C)NC(=O)CCc1c(C)nc2c(c(C)nn2-c2ccccc2)c1C (stereo unspecified) | 3 | 5 | 44* | 2 | -1 | 50* | 34*
COC(=O)C1=CN(c2cccc(Cl)c2)C=C(C(=O)OC)C1c1cccc(OC)c1 | 0 | -4 | 54* | 9 | -4 | 111* | 94*
O=C(CSc1nc2c(c(=O)[nH]1)CCCC2)N1CCOCC1 | · | -3 | · | · | · | · | ·
COc1ccc(S(=O)(=O)n2ccc(-c3cnc(-c4ccccc4)s3)n2)cc1 | 18 | -89 | 2 | -11 | 6 | · | ·
Cc1cc(C)n2nc(NCc3cccc(Br)c3)nc2n1 | 1 | 9 | 58* | -3 | 9 | 70* | 52*
Nc1ncnc2c1ncn2C1O[C@H](CO)[C@@H](O)[C@@H]1O (stereo partly specified) | 9 | 7 | 4 | · | · | · | ·
CCCCN(C)CCNC(=O)c1c[nH]c2ccc(S(=O)(=O)N(CC)CC)cc2c1=O | 21 | 0 | 29* | -1 | 0 | 51* | 52*
CCN(CC)c1ccc2c(C)c(Cl)c(=O)oc2c1 | 5 | 1 | 67* | 0 | i | 65* | 54*
COCCOCCn1c(/C=C/c2ccccc2)nc2ccccc21 | 15 | -2 | 28* | 15 | 1 | -4 | -4
CCCn1nc2cc(C(=O)NCc3ccc(C)cc3)ccc2c1OC | 9 | -6 | 58* | 8 | -5 | 45* | 35*
CC(C)=CCn1c2ccc(NC(=S)NC3CC3)cc2c(=O)n1C | -2 | -1 | 31* | · | · | 88* | 74*
O=C(CSc1ncccn1)Nc1ccc(S(=O)(=O)N2CCCCC2)cc1 | 10 | 6 | 0 | 3 | -2 | · | ·
CCOC(=O)C1=C(c2ccccc2)OC(N)=C(C#N)C1c1ccncc1 (stereo unspecified) | 6 | 3 | 43* | -13 | -1 | 67* | 66*
Cc1c(-c2ccc(Cl)cc2)[n+](=O)c(-c2ccccc2)cn1[O-] | 13 | -3 | 0 | 5 | · | · | ·
CCn1c(=O)[nH]n(C/C(C)=C\c2c[n+](Cc3ccc4c(c3)OCO4)c(N)[nH]2)c1=O | · | -9 | · | · | · | · | ·
COC(=O)/C=C1\Nc2ccc(Cl)cc2C(=O)NC1=O | · | 15 | · | · | · | · | ·
COc1cc(NC(=O)CSc2nc3cc(C)ccc3cc2C)c(C(=O)O)cc1OC | 7 | 23 | 27* | 7 | -1 | 45* | 25*
Cc1nnc(C)n1N1C(=O)c2cccc3cccc(c23)C1=O | 24 | -15 | 62* | -2 | -1 | 17 | 10*
CCCNC(=O)COC(=O)c1cc2c(=O)n3ccccc3nc2s1 | 5 | -4 | 76* | 0 | -208 | 10 | 3
COc1ccc2cc(C#N)c(NC(C)C)nc2c1 | 15 | 3 | 55* | 3 | -3 | 2 | 4
Cc1cc(OCC(=O)NC(Cc2ccc(Cl)cc2)C(=O)O)c2c(C)c(C)c(=O)oc2c1 (stereo unspecified) | 13 | -6 | 60* | -9 | -2 | 186* | 143*
Cc1ccc(CN2CCSc3ccc(C(=O)N4CCOCC4)cc32)cc1 | 19 | · | 17 | 9 | 4 | · | ·
CCOC(=O)c1c(-c2ccccc2)[nH]c2ccc(O)cc12 | 19 | 0 | 40* | 1 | 3 | 55* | 49*
CC(C)C[C@H](NC1(C(=O)NC2CCCCC2)CCCCC1)C(=O)NCCc1c[nH]c2ccccc12 | · | 3 | · | · | · | · | ·
C[C@@H]1[C@@H](O)C[C@@]2(C[C@H](O)c3cc(F)ccc3O2)O[C@H]1c1ccccc1Cl | · | 6 | · | · | · | · | ·
O=C(Cn1nnc(-c2ccccc2F)n1)Nc1ccc(F)cc1F | · | 7 | · | · | · | · | ·

Bioassay records deposited in PubChem by several laboratories.
